Reference: PubChem BioAssay (NCATS)
Records with an inconclusive call do not appear. Activity calls are given as the source filed them. Unless noted, calls come from the whole dose curve; as a rule, active = well fitted curve in the direction sought with a large enough effect; inconclusive = small, poorly fitted or top-dose-only effect, or another doubt; inactive = no such curve, though single readings can be large; an effect the other way counts as inactive or inconclusive.

Columns and labels:
[1] = molecular target: Phospholipid hydroperoxide glutathione peroxidase GPX4 (Homo sapiens) (UniProt P36969); test: Primary qHTS Assay for Inhibitors of Recombinant Selenoprotein Glutathione Peroxidase 4 (GPX4) (AID 1845192); conditions: recombinant GPX4, GR-coupled NADPH fluorescence, 15 min; series mostly up to 50 µM; note: nearly all actives have a fitted effect of over 65% in size
Phospholipid hydroperoxide glutathione peroxidase GPX4 (Homo sapiens), sequence (P36969 whole entry, looked up): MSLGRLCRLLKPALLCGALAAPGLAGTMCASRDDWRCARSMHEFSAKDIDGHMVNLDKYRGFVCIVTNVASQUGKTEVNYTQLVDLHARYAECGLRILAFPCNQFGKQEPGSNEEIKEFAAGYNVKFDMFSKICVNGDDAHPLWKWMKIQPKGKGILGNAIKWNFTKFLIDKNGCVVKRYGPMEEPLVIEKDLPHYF
Procedure, shortened: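 qHTS, GR-coupled: GPX4 200 nM + cpd 30 min RT → GSH 1 mM, NADPH 0.5 mM, GR 100 nM → CHP 0.5 mM start; fluor 340/450 at t0 and t15 min; no-enzyme wells as control.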

[2] = qHTS for differential inhibitors of proliferation of Plasmodium falciparum line 7G8 (AID 1815); conditions: Plasmodium falciparum 7G8 proliferation inhibition; series mostly up to 28.7 µM;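 note: potency is the fitted concentration of half-maximal effect; parasite growth measured after three days of incubation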
[3] = qHTS for differential inhibitors of proliferation of Plasmodium falciparum line GB4 (AID 1816); conditions: Potency: Plasmodium falciparum GB4 proliferation inhibition; series mostly up to 28.7 µM;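 note: potency is the fitted concentration of half-maximal effect; parasite growth measured after 72 h incubation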
[4] = qHTS for differential inhibitors of proliferation of Plasmodium falciparum line 3D7 (AID 1876); note: potency is the fitted concentration of half-maximal effect; conditions: P. falciparum 3D7 proliferation inhibition; series mostly up to 28.7 µM
[5] = qHTS for differential inhibitors of proliferation of Plasmodium falciparum line D10 (AID 1877); conditions: series mostly up to 28.7 µM;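 note: potency is the fitted concentration of half-maximal effect; parasites grown with compound for 72 h before DNA staining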
[6] = qHTS for differential inhibitors of proliferation of Plasmodium falciparum line Dd2 (AID 1882); conditions: Potency: Plasmodium falciparum Dd2 proliferation inhibition; series mostly up to 28.7 µM; note: potency is the fitted concentration of half-maximal effect; nearly all actives have a fitted effect of over 65% in size
Procedure, shortened: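 SYBR Green DNA fluorescence (ex 485, em 535 nm) after overnight lysis quantifies parasite growth; compound exposure lasted 72 h at 37 C on infected red cells at 2.5% hematocrit, 0.3% parasitemia (final). Artemisinin 0.29 uM and vehicle wells define normalization.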

[7] = qHTS for differential inhibitors of proliferation of Plasmodium falciparum line W2 (AID 1883); conditions: Potency: Plasmodium falciparum W2 proliferation inhibition; series mostly up to 28.7 µM;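 note: potency is the fitted concentration of half-maximal effect; parasites grown with compound for 72 h before lysis and staining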
[8] = qHTS for differential inhibitors of proliferation of Plasmodium falciparum line HB3 (AID 1886); conditions: Potency: Plasmodium falciparum HB3 proliferation inhibition; series mostly up to 28.7 µM;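 note: potency is the fitted concentration of half-maximal effect; parasites grown with compound for 72 h before SYBR Green readout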
[9] = Validation screen for inhibitors of Lassa infection (AID 463096; calls by dose curve); conditions: Lassa virus infection, cell-based; series mostly up to 46.1 µM
[10] = Viability counterscreen for antagonist of constitutive androstane receptor (CAR) against the NCATS DSHEA and TCM libraries (AID 1794837); conditions: CAR reporter cell line viability counterscreen, qHTS; series mostly up to 40 µM;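 note: compound exposure lasted 24 h before viability reading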
Procedure, shortened: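 Viability was measured by CellTiter-Fluor fluorescence (405/540 nm, 1 hr) in HepG2-CYP2B6-hCAR cells. Cells were co-treated 24 hr with 48 uM CITCO (final), antagonist mode, and test substances.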

[11] = Viability counterscreen for agonist of constitutive androstane receptor (CAR) against the NCATS DSHEA and TCM libraries (AID 1794838); conditions: HepG2 cell viability counterscreen, CAR agonist assay; series mostly up to 40 µM;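 note: HepG2 cells with CYP2B6 reporter and hCAR plus 0.75 µM PK11195 antagonist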
Procedure, shortened: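 Cell viability, from CellTiter-Fluor fluorescence (405/540 nm), was scored after a 24 h, 37C exposure of HepG2 cells carrying CYP2B6 reporter and hCAR to test substances in presence of 0.75 uM PK11195.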

[12] = S16 Schwann cell viability assay (CellTiter-Glo assay) (AID 624031); conditions: S16 rat Schwann cells viability, 24 h; series mostly up to 57.5 µM;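 note: native untransfected S16 rat Schwann cells; cellular ATP luminescence as a viability measure; nearly all actives have a fitted effect of over 70% in size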
Procedure, shortened: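 Concentration-effect curves come from CellTiter-Glo luminescence of S16 rat Schwann cells after 24 h compound exposure. Each reading was normalized to DMSO wells (0%) and wells without cells, and curves were ranked by r2 and response magnitude.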

CP191 = test: qHTS profiling for inhibitors of Plasmodium falciparum proliferation (AID 504749); note: nearly all actives have a fitted effect of over 60% in size; note: potency is the fitted concentration of half-maximal effect; conditions: P. falciparum in erythrocytes, SYBR Green DNA, 72 h; series mostly up to 28.7 µM
Procedure, shortened: (§1)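 Quantitative HTS: compounds pinned into medium, infected erythrocytes added (0.3% parasitemia, 2.5% hematocrit), 72 h culture at 37 C under 5% CO2. Saponin/Triton lysis with SYBR Green I, overnight RT, then fluorescence read.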

CP211 = test: as above; conditions: P. falciparum in erythrocytes, SYBR Green DNA, 72 h; series mostly up to 28.7 µM
Procedure, shortened: as §1

CP291 = test: as above; conditions: P. falciparum in erythrocytes, SYBR Green DNA, 72 h; series mostly up to 28.7 µM
Procedure, shortened: as §1

CP297 = test: as above; conditions: P. falciparum in erythrocytes, SYBR Green DNA, 72 h; series mostly up to 28.7 µM
Procedure, shortened: as §1

DIV17 = test: as above; conditions: P. falciparum in erythrocytes, SYBR Green DNA, 72 h; series mostly up to 28.7 µM
Procedure, shortened: as §1

JCK = test: as above; conditions: P. falciparum in erythrocytes, SYBR Green DNA, 72 h; series mostly up to 28.7 µM
Procedure, shortened: as §1

PC15 = test: as above; conditions: P. falciparum in erythrocytes, SYBR Green DNA, 72 h; series mostly up to 28.7 µM
Procedure, shortened: as §1

W2 = test: as above; conditions: P. falciparum in erythrocytes, SYBR Green DNA, 72 h; series mostly up to 12.8 µM
Procedure, shortened: as §1

Measured: Potency

Cn1c(CCCCCCC(=O)NO)nc2cc(N(CCCl)CCCl)ccc21
inactive: [1]

CN1C[C@H](C(=O)N[C@]2(C)O[C@@]3(O)C4CCCN4C(=O)[C@H](Cc4ccccc4)N3C2=O)C[C@@H]2c3cccc4[nH]cc(c34)C[C@H]21 (some centres undefined)
inactive: [9]
active: [2] 0.224 µM | [3] 2.24 µM | [4] 2 µM | [5] 4.47 µM | [6] 2.51 µM | [7] 1.41 µM | [8] 0.891 µM

COC1=C[C@@]23CCN(C)[C@H](Cc4ccc(OC)c(O)c42)C3=CC1=O
inactive: [10] | [11]

C[C@]12CC[C@H]3[C@@H](CCC4=CC(=O)CC[C@@]43C)[C@@H]1CC[C@@H]2O
inactive: [12] | CP191 | CP211 | CP291 | CP297 | DIV17 | JCK | PC15

Clc1ccc([C@@H](OCCN2CCCCC2)c2ccccc2)cc1
inactive: CP211 | CP291 | CP297
active: DIV17 4.55 µM | PC15 3.16 µM | W2 1.81 µM

CC[C@]1(c2cccc(O)c2)CCCCN(C)C1
inactive: [12] | CP191 | JCK
active: W2 3.22 µM
